# Source: PubChem BioAssay
# Rows were chosen to be rich in hits. Some 3.8% of all compounds tested hit in one or more screens of this group.
# Nrf2 ARE act – qHTS of Nrf2 Activators | AREc32 ARE-luciferase reporter (MCF7-derived line), luminescence, 24 h | Potency, µM (top dose mostly 46.1 µM), for inactives: at the top dose activation, hits mostly activators | hit rate 0.31% among 410,000; further: % of control where 0% means no effect; nearly all actives have a fitted effect of over 65% in size
#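 For detection, Steady-Glo was added and plates sat 30 min at RT; before that, AREc32_Fluc cells grown overnight in OPTI-MEM/5% FBS had been treated with 23 nL compound for 24 hr at 37 deg C.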
# ELG1 DNA repair – qHTS screen for small molecules that inhibit ELG1-dependent DNA repair in human embryonic kidney (HEK293T) cells expressing luciferase-tagged ELG1 | AID 504467, 2011 | hit rate 2.3% among 330,000 | Potency, µM (doses to about 46.1 µM), for the others: at the top dose activity change, negative = inhibition, actives largely listed as inhibitors | HEK293T ELG1-luciferase reporter, luminescence, 16 h; DNA damage induced by 5-fluorouridine; further: on the % scale 0 is the no-effect control and ±100 the full control effect; nearly all actives have a fitted effect of over 55% in size
#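 HEK293T cells expressing luciferase-tagged ELG1 (2,000/well) received 5-Fluorouridine plus compound or DMSO for 16 hr at 37 °C. Luciferase was read by ONE-Glo luminescence after 30 min at room temperature.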
# A549 tox – Nrf2 qHTS screen for inhibitors: counterscreen for cytotoxicity; A549 ARE-Fluc cells, CellTiter-Fluor viability, 18-24 h; Potency, µM (top dose mostly 46 µM), without a hit: top-dose activity change, negative = cytotoxicity, usual class: inhibitors; hit rate 0.16% among 390,000; AID 504648, 2011; further: on the % scale 0 is the no-effect control and ±100 the full control effect
#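 Cytotoxicity counterscreen: CellTiter-Fluor fluorescence was measured in A549 ARE_Fluc cells after 18-24 h of compound exposure in a concentration series. The subsequent BugLite luminescent read reports ARE-luciferase activity.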
# mIDH1 inhibitor – qHTS for Inhibitors of mutant isocitrate dehydrogenase 1 (IDH1): qHTS | Potency, µM (top dose mostly 76.6 µM), without a hit: top-dose activity change, negative = inhibition, usual class: inhibitors | Isocitrate dehydrogenase [NADP] cytoplasmic (Homo sapiens), O75874 | hit rate 0.093% among 390,000 | AID 602179, 2012 | IDH1-R132H enzyme, NADPH consumption, diaphorase/resazurin fluorescence; further: on the % scale 0 is the no-effect control and ±100 the full control effect; nearly all actives have a fitted effect of over 65% in size
# Target sequence (O75874 whole entry R132H, stated change not applied): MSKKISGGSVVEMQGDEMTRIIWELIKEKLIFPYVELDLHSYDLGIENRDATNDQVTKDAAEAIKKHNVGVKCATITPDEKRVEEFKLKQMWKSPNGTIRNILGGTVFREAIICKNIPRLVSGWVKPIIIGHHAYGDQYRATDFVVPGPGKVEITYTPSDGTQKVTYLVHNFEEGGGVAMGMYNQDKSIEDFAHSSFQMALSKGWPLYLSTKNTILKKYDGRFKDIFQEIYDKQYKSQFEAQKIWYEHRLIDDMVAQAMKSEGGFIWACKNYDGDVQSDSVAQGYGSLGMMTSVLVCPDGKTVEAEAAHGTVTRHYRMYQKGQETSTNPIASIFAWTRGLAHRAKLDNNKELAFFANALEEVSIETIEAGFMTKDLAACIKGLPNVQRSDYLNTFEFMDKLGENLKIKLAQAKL
#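 IDH1-R132H (0.5 ug/mL dispensed) in pH 7.5 Tris buffer was preincubated 30 min with compound, then given a substrate mix of 0.016 mM NADPH and 2 mM alpha-KG for 80 min at room temperature; remaining NADPH was read by diaphorase/resazurin fluorescence.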
# Nrf2 block – Nrf2 qHTS screen for inhibitors; A549 ARE-Fluc reporter, luciferase luminescence, 18-24 h; Potency, µM (series often up to 46 µM), for inactives: at the highest dose activity change, negative = inhibition, most hits filed as inhibitors; hit rate 2.1% among 360,000; AID 504444, 2011; further: on the % scale 0 is the no-effect control and ±100 the full control effect; nearly all actives have a fitted effect of over 60% in size
#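 Two sequential reads on A549 ARE_Fluc cells exposed to compound for 18-24 h: a CellTiter-Fluor fluorescence read for viability, then a luciferase luminescence read for Nrf2/ARE activity.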
# * hit, by the source's call; ? = inconclusive; · = no result shown. The call rests on the fitted dose curve; in most records, active means well fitted curve in the direction sought with a large enough effect; inconclusive means small, poorly fitted or top-dose-only effect, or another doubt; inactive means no such curve, though single readings can be large; an effect the other way counts as inactive or inconclusive. Potency means the concentration at half of the fitted maximal effect.
SMILES,Nrf2 ARE act,ELG1 DNA repair,A549 tox,mIDH1 inhibitor,Nrf2 block
Cc1ccc(C)c(-n2c(SCC(=O)NC(C(=O)O)C(C)C)nnc2-c2cccc(Cl)c2)c1 (stereo not drawn),0.2%,4.9%,0.1%,3.1%,8.1%
CSc1ccc(CNC(=O)CN2C(=O)C3CCCCN3c3ccc(C(=O)N4CCCC4)cc32)cc1 (stereo not drawn),-0.7%,·,-12.2%,13.4%,·
Cc1ccc(O)c(NC(=O)c2cc(-c3ccccc3Cl)on2)c1,6.0%,?,-13.2%,4.0%,-24.0%
CC(C)NC(=O)N(C)C[C@H]1Oc2c(NC(=O)Nc3ccc(C(F)(F)F)cc3)cccc2C(=O)N([C@H](C)CO)C[C@@H]1C,10.9%,-20.2%,?,4.6%,?
Cc1ccc(S(=O)(=O)N2CCN(c3nc(-c4cccnc4)nc4ccccc34)CC2)cc1,·,·,-2.2%,·,8.3%
O=C(CSc1ccc(Cl)cc1)N1CCN(c2ncc(C(F)(F)F)cc2Cl)CC1,0.2%,-21.7%,-15.2%,3.3%,20.6µM*
Cc1cccc(N2CCN(S(=O)(=O)c3cc(-c4cc(C)no4)ccc3C)CC2C)c1 (stereo not drawn),-0.1%,?,-11.8%,0.2%,7.31µM*
CCCN(CCC)C(=O)c1ccc2nc(-c3ccc(OC)c(OC)c3)c(-c3ccc(OC)c(OC)c3)nc2c1,1.2%,11.6µM*,-3.3%,4.7%,?
Cc1cc(C)c2c(=O)cc(C(=O)Nc3ccc(C)c(Cl)c3)oc2c1,-0.5%,·,6.7%,1.3%,1.8%
Cc1ccc(OCc2nc(-c3ccc(C(=O)NCCc4ccc(S(N)(=O)=O)cc4)cc3)oc2C)cc1,0.5%,·,0.3%,-7.3%,-13.2%
COc1cc(OC)c(NC(=O)c2c(C)oc3nc(C)nc(N4CCOCC4)c23)cc1Cl,-0.3%,·,4.7%,0.8%,?
O=C(Nc1cccc(S(=O)(=O)N2CCCC2)c1)c1ccc(Cl)nc1,3.0%,9.2µM*,-18.0%,-12.2%,?
CCC(=O)Nc1ccc(OCc2cc(C3Nc4ccccc4C(=O)N3Cc3ccccc3)ccc2OC)cc1 (stereo not drawn),·,·,-9.8%,·,?
C=C1CCN(C(Cc2ccccc2)C(=O)NCc2ccc(Cl)c(Cl)c2)S(=O)(=O)c2ccccc21 (stereo not drawn),·,·,8.1%,·,-26.5%
Cc1nc(CS(=O)(=O)c2ccc(Cl)cc2)cc(Sc2ccc(Cl)cc2)n1,-0.3%,20.6µM*,-0.7%,1.0%,·
N#Cc1ccc(NS(=O)(=O)c2ccc3c(c2)CCC(=O)N3)cc1,·,·,-3.0%,·,-0.2%
COc1ccc(NC(=O)/C(C#N)=C/c2c(C)nn(-c3ccc(F)cc3)c2Cl)cc1OC,15.8µM*,-15.4%,-18.3%,0.0%,?
Cc1ccc(NC(=O)C2CCN(S(=O)(=O)c3c(C)noc3/C=C/c3ccco3)CC2)nc1,19.4%,14.6µM*,-1.4%,-3.9%,16.4µM*
C=CCC(Nc1ccccc1)C12C=CC(O1)C(C(=O)OC)=C2C(=O)OC (stereo not drawn),11.2µM*,-6.2%,-19.0%,8.8%,?
Cc1cccc2cc(CN(Cc3cccs3)Cc3nnnn3Cc3ccccc3)c(=O)[nH]c12,4.2%,18.4µM*,-6.0%,7.0%,?
COc1ccc(CCNC(=O)/C=C\c2ccccc2)cc1OC,-0.8%,-6.1%,-3.4%,-5.3%,-15.9%
O=C(NC1CC1)c1cc(-c2ccco2)nc2ccccc12,12.6µM*,7.3%,0.9%,5.1%,-8.1%
Cc1cc(N2CCN(S(=O)(=O)c3ccc(Cl)cc3)CC2)c2ccccc2n1,0.0%,23.1µM*,-21.8%,-9.9%,20.6µM*
CC(C)C[C@H](NC(=O)OC(C)(C)C)C(=O)N/N=C/c1ccc2nccnc2c1,-0.1%,-8.1%,10.3%,5.4%,-24.0%
CCc1ccc2[nH]c3nc(SCc4nnc(-c5ccccc5)o4)nnc3c2c1,0.1%,-12.5%,-5.6%,1.5%,-5.3%
SMILES,Nrf2 ARE act,ELG1 DNA repair,A549 tox,mIDH1 inhibitor,Nrf2 block
Fc1ccc(CNc2ncnc3nc[nH]c23)cc1,·,·,5.5%,·,-3.2%
C/C(=N\Nc1ccc([N+](=O)[O-])cc1)c1ccc(-n2nncc2C)cc1,1.0%,7.31µM*,?,2.7%,?
O=C(NCc1cccc(F)c1)c1cccc(OC2CCN(C(=O)C3CC3)CC2)c1,-1.4%,?,-2.7%,-0.5%,23.1µM*
CCn1c(SCC(=O)Nc2nc3ccc(OC)cc3s2)nc2c1c(=O)n(C)c(=O)n2C,0.6%,13µM*,3.1%,2.1%,·
O=C(NCCN1CCOCC1)c1ccc(/C=C2\Sc3ccccc3N(Cc3ccccc3F)C2=O)cc1,2.8%,20.6µM*,1.7%,1.9%,-3.6%
CCCCc1nc2cc(C(=O)N(C)C3CCOCC3)ccc2o1,0.1%,?,-0.1%,-8.0%,27.7%
COCCCNC1=C(Cl)C(=O)c2ccccc2C1=O,-1.7%,?,-13.8%,-11.6%,25.9µM*
CCc1ccccc1NC(=S)/N=C(\N)Nc1nc(C)c2cc(C)ccc2n1,6.9%,20.6µM*,-21.2%,8.3%,16.7%
CCn1c2ccccc2c2cc(NC(=O)COC(=O)c3cc(OC)c(OC)cc3OC)ccc21,0.3%,9.2µM*,-6.4%,0.7%,16.4µM*
O=C(Nc1ccc2nc(C3CC3)n(Cc3ccc(F)cc3)c(=O)c2c1)c1ccco1,0.3%,?,-8.8%,6.2%,?
COc1cc2c(cc1OC)[C@@H](NC(=O)CCc1ccccc1)[C@H](OCc1ccccc1)C2,4.1%,?,3.0%,0.0%,2.3%
CC1Cc2nc(SCC(=O)N3CCN(c4ccccc4)CC3)n(CCc3ccccc3)c(=O)c2S1 (stereo not drawn),-1.0%,14.6µM*,2.3%,-0.4%,?
Cc1c(/C=N/Nc2nc3ccccc3[nH]2)c2ccccc2n1C,0.1%,-4.2%,-27.9%,17.3%,?
CCC(=O)Nc1nc(C)c(-c2csc(Nc3ccc(C(=O)O)cc3)n2)s1,-0.9%,0.5%,-0.8%,-0.5%,16.5%
CC(C)Cn1c(SCC(=O)NC(=O)NC2CCCC2)nc2ccccc21,2.7%,-28.1%,?,3.8%,18.4µM*
O=[N+]([O-])c1cccc(COc2ncnc3cc([N+](=O)[O-])ccc23)c1,5.0%,10.3µM*,-10.9%,6.8%,-29.5%
Cc1ccc2nc(NC(=O)c3cc(-c4ccco4)nc4ccccc34)sc2c1,-0.1%,-17.2%,-10.5%,0.0%,23.1µM*
COc1ccc(-c2cc(C(=O)OCC(=O)N3CCCCC3)c3ccccc3n2)cc1OC,7.1%,9.2µM*,-8.4%,2.6%,3.9%
